The values below come from paper PMC7862700, “An all-to-all approach to the identification of sequence-specific readers for epigenetic DNA modifications on cytosine”.

Common to all, as to experiment: DAPPL (digital affinity profiling via proximity ligation, sequencing); 10 mM Tris-HCl pH 7.5, 50 mM NaCl, 1 mM DTT, 4% glycerol, room temperature, 30 min; GST-TFs on glutathione beads, 16-mer random dsDNA library, 0.1% formaldehyde crosslink after washing; high values mean tight binding
The target of one assay is T1, FEV (Homo sapiens, UniProt Q99581 1-238).
T1 sequence: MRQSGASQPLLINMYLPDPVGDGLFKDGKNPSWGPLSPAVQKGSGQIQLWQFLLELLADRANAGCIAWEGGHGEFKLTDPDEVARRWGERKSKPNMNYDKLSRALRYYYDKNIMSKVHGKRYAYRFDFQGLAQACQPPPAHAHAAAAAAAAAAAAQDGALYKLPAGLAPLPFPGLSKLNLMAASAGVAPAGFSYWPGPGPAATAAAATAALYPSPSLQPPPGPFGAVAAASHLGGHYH
As to conditions: protein: recombinant; tags: N-terminal GST; dsDNA, one strand shown. In a few lines:
(§1)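 Binding signal is defined as a hexamer's read frequency for one factor over its frequency for the tag-only sample. To obtain reads, GST-fused human transcription factors were expressed in yeast, captured on glutathione beads, barcoded with DNA and pooled with that sample. Pools met 200 nmole of a 16-mer random double-stranded DNA library in Tris/NaCl/DTT/glycerol buffer for 30 min at room temperature before washing, 0.1% formaldehyde crosslinking, proximity ligation (BsaI/T4 ligase, 1 h, 37 °C), PCR and Illumina NextSeq500 sequencing.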

The next assay addresses ETV5 (Homo sapiens, UniProt P41161 1-510). The settings on record: protein: recombinant; tags: N-terminal GST; dsDNA, one strand shown. In outline: as §1
The target in the next assay is HSF1 (Homo sapiens, UniProt Q00613 1-529). As to conditions: protein: recombinant; tags: N-terminal GST; chain copies: 3; dsDNA, one strand shown. In outline:
as §1

The next assay addresses T2, SPIC (Homo sapiens, UniProt Q8N5J4 1-248).
T2 sequence: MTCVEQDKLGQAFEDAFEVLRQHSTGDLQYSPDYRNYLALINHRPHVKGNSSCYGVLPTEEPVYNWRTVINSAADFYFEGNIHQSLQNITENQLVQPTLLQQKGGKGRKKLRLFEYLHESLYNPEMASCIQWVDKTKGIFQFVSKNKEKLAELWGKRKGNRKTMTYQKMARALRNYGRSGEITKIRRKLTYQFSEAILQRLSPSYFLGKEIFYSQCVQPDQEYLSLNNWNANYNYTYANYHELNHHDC
The settings on record: protein: recombinant; tags: N-terminal GST; dsDNA, one strand shown. In outline: as §1

The target of another assay is ELF4 (Homo sapiens, UniProt Q99607 1-663). The settings on record: protein: recombinant; tags: N-terminal GST; dsDNA, one strand shown. In a few lines: as §1
Sequence of ELF4 (Q99607 whole entry): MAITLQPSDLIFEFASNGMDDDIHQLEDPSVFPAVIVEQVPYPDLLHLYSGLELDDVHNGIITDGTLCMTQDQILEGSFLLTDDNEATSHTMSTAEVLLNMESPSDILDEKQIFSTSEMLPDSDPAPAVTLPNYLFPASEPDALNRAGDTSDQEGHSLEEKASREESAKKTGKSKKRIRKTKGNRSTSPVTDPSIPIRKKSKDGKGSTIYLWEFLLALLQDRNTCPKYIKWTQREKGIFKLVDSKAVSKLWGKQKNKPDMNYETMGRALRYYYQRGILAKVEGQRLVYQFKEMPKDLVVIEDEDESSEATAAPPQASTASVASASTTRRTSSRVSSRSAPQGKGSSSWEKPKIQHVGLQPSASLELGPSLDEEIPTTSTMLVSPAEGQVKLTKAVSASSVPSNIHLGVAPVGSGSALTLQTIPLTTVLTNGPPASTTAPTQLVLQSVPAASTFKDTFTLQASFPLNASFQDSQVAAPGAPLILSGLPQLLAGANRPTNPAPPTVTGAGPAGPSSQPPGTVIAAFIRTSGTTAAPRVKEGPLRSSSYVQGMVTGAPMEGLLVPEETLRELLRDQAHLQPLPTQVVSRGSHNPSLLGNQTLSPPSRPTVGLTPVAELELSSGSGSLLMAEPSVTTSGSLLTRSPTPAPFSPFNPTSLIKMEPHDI
The target of another assay is T3, ELK4 (Homo sapiens, UniProt P28324-2 1-405).
T3 sequence: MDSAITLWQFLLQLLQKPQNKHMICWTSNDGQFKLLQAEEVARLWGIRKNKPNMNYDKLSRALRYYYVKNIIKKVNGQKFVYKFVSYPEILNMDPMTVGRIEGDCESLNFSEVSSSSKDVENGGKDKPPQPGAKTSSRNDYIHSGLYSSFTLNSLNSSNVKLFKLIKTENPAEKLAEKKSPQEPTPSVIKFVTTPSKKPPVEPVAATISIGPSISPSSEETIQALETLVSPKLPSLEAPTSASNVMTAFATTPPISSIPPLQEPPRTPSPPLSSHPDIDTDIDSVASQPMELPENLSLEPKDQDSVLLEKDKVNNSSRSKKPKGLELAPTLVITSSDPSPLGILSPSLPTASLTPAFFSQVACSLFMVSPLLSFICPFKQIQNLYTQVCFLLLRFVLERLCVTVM
As to conditions: protein: recombinant; tags: N-terminal GST; dsDNA, one strand shown. In outline:
as §1

For another assay, the target named is T4, ETV2 (Homo sapiens, UniProt O00321 1-342).
T4 sequence: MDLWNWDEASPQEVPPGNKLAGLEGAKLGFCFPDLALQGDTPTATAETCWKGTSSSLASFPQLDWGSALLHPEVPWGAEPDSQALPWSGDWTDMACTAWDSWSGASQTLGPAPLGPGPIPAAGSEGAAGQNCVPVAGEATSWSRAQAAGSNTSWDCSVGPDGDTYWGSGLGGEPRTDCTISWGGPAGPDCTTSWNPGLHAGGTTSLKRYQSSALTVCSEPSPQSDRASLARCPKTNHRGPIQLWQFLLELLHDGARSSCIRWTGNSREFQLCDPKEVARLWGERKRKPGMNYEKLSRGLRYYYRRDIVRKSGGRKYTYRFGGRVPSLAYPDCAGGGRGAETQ
The settings on record: protein: recombinant; tags: N-terminal GST; dsDNA, one strand shown. In outline:
as §1

The next assay has as its target T5, ELF3 (Homo sapiens, UniProt P78545 1-371).
T5 sequence: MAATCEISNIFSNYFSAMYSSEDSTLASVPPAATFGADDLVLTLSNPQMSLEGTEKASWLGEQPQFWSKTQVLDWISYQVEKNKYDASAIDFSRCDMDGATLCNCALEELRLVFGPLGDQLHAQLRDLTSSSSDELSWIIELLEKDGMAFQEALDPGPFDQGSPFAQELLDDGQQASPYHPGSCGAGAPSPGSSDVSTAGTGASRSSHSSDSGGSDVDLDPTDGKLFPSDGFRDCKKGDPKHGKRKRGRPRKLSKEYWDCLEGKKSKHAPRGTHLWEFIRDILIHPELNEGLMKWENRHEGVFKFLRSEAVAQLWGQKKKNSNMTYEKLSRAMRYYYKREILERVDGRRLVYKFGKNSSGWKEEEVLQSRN
As to conditions: protein: recombinant; tags: N-terminal GST; dsDNA, one strand shown. In outline:
as §1

A further assay deals with CRX (Homo sapiens, UniProt O43186 1-299). The settings on record: protein: recombinant; tags: N-terminal GST; dsDNA, one strand shown. In outline:
as §1

Another assay deals with ETV1 (Homo sapiens, UniProt P50549 1-477). The settings on record: protein: recombinant; tags: N-terminal GST; dsDNA, one strand shown. In a few lines:
as §1

A further assay addresses T6, ERF (Homo sapiens, UniProt P50548 1-548).
T6 sequence: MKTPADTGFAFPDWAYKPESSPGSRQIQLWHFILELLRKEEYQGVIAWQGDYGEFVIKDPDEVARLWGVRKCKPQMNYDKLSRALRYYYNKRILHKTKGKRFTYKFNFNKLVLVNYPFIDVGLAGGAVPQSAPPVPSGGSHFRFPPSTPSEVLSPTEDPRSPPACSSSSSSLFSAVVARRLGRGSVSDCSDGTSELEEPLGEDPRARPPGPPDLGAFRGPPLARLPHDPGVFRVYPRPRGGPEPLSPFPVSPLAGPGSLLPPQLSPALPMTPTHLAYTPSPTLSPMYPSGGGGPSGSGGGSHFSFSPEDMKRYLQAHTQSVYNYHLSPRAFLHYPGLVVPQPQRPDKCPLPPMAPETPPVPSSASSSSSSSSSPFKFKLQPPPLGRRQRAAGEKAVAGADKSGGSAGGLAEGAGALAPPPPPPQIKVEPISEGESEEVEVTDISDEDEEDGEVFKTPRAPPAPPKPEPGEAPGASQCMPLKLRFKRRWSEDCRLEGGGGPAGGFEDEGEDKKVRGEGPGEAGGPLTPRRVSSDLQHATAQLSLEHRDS
The settings on record: protein: recombinant; tags: N-terminal GST; dsDNA, one strand shown. In a few lines: as §1

The target of a further assay is T7, ETV3L (Homo sapiens, UniProt Q6ZN32 1-361).
T7 sequence: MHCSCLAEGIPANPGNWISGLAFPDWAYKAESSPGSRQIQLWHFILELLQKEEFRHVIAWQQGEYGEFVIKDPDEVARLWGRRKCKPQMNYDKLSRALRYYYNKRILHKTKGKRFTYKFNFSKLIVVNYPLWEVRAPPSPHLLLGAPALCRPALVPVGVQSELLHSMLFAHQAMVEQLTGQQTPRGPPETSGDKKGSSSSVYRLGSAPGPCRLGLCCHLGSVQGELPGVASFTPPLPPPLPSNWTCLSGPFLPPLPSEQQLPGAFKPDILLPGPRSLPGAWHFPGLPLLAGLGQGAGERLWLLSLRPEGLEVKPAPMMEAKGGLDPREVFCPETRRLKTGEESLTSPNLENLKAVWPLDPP
The settings on record: protein: recombinant; tags: N-terminal GST; dsDNA, one strand shown. In a few lines: as §1

The target of a further assay is T8, ETS2 (Homo sapiens, UniProt P15036 1-469).
T8 sequence: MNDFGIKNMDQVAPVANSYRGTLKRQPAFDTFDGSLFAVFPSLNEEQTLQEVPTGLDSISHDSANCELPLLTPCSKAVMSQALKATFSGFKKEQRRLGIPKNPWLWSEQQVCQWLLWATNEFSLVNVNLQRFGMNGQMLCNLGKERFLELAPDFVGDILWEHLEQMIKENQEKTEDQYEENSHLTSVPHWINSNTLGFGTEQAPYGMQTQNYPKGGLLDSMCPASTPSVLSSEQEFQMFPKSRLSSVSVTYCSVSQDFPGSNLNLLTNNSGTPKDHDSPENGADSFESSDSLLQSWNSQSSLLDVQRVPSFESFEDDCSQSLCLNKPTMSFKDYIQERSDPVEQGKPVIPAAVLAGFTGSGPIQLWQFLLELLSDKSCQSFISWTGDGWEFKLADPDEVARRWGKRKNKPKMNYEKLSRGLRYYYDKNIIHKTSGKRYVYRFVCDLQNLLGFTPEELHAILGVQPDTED
The settings on record: protein: recombinant; tags: N-terminal GST; dsDNA, one strand shown. In outline:
as §1

The next assay deals with T9, SPDEF (Homo sapiens, UniProt O95238 1-335).
T9 sequence: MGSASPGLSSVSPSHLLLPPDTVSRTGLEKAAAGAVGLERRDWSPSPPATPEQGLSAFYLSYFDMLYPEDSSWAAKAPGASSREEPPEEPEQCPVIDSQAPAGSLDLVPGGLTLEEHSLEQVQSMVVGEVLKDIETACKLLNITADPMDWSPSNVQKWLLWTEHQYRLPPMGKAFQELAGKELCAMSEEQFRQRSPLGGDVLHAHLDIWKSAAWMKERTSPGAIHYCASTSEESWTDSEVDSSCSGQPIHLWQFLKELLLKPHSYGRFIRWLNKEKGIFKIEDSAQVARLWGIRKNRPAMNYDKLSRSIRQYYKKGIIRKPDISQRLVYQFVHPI
As to conditions: protein: recombinant; tags: N-terminal GST; dsDNA, one strand shown. In a few lines: as §1

For a further assay, the target named is T10, ETV7 (Homo sapiens, UniProt Q9Y603 1-341).
T10 sequence: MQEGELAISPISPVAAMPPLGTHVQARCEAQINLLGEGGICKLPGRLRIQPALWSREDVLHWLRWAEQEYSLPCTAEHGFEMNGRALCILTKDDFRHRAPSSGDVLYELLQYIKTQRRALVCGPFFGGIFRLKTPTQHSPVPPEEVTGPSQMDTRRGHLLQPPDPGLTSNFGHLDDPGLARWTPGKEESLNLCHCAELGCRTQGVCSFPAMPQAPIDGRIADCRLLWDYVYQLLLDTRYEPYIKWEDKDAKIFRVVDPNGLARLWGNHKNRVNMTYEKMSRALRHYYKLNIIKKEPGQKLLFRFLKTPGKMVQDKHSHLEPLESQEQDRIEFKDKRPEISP
As to conditions: protein: recombinant; tags: N-terminal GST; dsDNA, one strand shown. In outline:
as §1

A further assay has as its target T11, ELF5 (Homo sapiens, UniProt Q9UKW6-2 1-255).
T11 sequence: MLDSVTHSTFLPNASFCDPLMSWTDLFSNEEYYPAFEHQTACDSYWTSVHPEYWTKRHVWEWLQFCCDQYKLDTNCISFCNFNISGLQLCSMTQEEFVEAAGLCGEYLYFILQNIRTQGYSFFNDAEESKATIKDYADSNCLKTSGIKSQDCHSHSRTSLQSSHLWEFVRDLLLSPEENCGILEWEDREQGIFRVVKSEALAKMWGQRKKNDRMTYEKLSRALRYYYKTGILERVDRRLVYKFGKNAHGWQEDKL
The settings on record: protein: recombinant; tags: N-terminal GST; dsDNA, one strand shown. In a few lines:
as §1

A further assay addresses T12, ETV3 (Homo sapiens, UniProt P41162-2 1-143).
T12 sequence: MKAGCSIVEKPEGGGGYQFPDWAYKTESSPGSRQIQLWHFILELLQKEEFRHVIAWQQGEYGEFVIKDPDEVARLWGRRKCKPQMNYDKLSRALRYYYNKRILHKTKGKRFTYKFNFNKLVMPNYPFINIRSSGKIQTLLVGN
The settings on record: protein: recombinant; tags: N-terminal GST; dsDNA, one strand shown. In a few lines: as §1

The next assay deals with ETV6 (Homo sapiens, UniProt P41212 1-452). As to conditions: protein: recombinant; tags: N-terminal GST; dsDNA, one strand shown. In outline: as §1
Sequence of ETV6 (P41212 whole entry): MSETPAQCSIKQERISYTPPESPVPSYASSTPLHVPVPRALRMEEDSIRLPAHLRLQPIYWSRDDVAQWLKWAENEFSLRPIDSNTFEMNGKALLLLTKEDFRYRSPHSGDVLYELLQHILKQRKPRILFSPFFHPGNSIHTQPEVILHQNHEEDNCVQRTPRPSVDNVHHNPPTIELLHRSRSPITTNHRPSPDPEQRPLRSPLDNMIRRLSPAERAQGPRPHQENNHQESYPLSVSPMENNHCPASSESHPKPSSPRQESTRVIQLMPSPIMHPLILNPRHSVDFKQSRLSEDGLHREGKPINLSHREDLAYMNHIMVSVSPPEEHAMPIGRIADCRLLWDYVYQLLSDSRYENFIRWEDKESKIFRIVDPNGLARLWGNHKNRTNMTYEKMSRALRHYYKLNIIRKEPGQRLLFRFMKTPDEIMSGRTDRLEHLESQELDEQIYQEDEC

Sequence of ETV1 (P50549 whole entry): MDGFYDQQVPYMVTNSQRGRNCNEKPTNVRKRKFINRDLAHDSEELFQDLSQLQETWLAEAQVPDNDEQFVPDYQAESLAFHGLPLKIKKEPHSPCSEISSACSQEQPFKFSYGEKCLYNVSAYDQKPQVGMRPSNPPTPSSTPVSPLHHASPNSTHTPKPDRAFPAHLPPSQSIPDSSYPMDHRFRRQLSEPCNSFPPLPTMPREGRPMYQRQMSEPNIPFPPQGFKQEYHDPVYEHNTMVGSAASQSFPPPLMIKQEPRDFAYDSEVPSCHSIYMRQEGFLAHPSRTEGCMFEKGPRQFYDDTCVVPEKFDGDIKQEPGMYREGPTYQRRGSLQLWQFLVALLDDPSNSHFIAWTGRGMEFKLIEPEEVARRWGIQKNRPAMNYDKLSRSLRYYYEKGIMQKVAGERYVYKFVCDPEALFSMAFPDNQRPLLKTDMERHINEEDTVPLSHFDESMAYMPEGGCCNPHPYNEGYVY
Sequence of HSF1 (Q00613 whole entry): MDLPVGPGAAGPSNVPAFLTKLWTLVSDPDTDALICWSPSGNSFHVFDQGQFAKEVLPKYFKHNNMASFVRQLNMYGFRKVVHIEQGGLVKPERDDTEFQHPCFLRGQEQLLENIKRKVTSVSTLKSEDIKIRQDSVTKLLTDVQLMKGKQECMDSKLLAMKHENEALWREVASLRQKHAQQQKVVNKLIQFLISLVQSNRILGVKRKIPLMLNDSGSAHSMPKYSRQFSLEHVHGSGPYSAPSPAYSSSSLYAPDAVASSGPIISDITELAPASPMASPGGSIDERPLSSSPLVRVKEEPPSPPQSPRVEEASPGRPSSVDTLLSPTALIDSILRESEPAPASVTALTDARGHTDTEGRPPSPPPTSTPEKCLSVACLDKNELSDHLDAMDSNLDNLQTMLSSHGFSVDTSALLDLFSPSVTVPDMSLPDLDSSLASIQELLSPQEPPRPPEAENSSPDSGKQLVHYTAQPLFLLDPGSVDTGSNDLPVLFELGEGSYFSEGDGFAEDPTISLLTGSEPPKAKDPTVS
Sequence of ETV5 (P41161 whole entry): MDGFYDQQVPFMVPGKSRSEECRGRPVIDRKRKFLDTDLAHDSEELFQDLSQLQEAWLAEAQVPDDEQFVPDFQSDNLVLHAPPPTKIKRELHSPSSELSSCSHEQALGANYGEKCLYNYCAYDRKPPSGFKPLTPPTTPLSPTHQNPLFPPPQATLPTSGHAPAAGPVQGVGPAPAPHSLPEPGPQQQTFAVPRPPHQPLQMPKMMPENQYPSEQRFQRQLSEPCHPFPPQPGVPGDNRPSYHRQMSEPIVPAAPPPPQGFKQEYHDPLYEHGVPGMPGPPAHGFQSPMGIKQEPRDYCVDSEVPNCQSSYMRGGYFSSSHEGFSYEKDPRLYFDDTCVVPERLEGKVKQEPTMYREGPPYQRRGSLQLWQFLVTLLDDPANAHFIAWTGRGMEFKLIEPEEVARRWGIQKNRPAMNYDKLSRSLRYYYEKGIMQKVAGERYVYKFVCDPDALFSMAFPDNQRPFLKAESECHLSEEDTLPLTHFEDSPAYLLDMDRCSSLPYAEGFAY
Sequence of CRX (O43186 whole entry): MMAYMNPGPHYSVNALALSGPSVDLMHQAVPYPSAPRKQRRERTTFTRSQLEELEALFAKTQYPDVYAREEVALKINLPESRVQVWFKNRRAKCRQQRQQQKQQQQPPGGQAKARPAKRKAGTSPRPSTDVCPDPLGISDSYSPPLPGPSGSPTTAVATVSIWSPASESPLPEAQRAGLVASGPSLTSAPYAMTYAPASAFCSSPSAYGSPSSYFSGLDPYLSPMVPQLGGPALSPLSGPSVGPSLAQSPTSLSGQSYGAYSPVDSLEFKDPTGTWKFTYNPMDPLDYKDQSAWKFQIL

Regarding ATGCGA, the binding signal with FEV was 1.17 fold enrichment (6-mer frequency, TF over GST control); with ETV5 it was 1.17 fold enrichment (6-mer frequency, TF over GST control); in the assay with HSF1 it was 1.22 fold enrichment (6-mer frequency, TF over GST control); in the assay with SPIC, 1.26 fold enrichment (6-mer frequency, TF over GST control); in the assay with ELF4, 1.29 fold enrichment (6-mer frequency, TF over GST control); with ELK4, 1.33 fold enrichment (6-mer frequency, TF over GST control). The binding signal with ETV2 was 1.34 fold enrichment (6-mer frequency, TF over GST control); in the assay with ELF3, 1.31 fold enrichment (6-mer frequency, TF over GST control); in the assay with CRX it was 1.27 fold enrichment (6-mer frequency, TF over GST control); with ETV1, 1.16 fold enrichment (6-mer frequency, TF over GST control); with ERF, 1.16 fold enrichment (6-mer frequency, TF over GST control); with ETV3L it was 1.24 fold enrichment (6-mer frequency, TF over GST control). Also, the binding signal in the assay with ETS2 is 1.19 fold enrichment (6-mer frequency, TF over GST control); with SPDEF, 1.18 fold enrichment (6-mer frequency, TF over GST control); in the assay with ETV7, 1.28 fold enrichment (6-mer frequency, TF over GST control); with ELF5, 1.16 fold enrichment (6-mer frequency, TF over GST control); with ETV3 it was 1.32 fold enrichment (6-mer frequency, TF over GST control); with ETV6 it was 1.23 fold enrichment (6-mer frequency, TF over GST control).
